Consider 25 compounds from PubChem BioAssay AID588494 (NMMLSC, 2011).

This is one part of the list. A number with no mark means an inactive call.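 Rule for the calls: active = response vs DMSO under 50%, meaning signal dropped by over half, treated as fluorescence quencher; inconclusive = no clear call, values can overlap the other calls; inactive = the rest.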

The test in a line: quenchers of FAM-labeled RNA aptamer fluorescence, confirmation, artefact control for GRK2 aptamer binding project, biochemical, single concentration, cherry pick 2, flow cytometry (AID 588494).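 Note: labelled aptamer on streptavidin beads without GRK2 as a quench counter-screen; 100% = bead fluorescence of DMSO wells and lower means quenching.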 The note with it: carboxyfluorescein RNA aptamer beads, flow cytometry quenching; at 10 µM; hits give low values.
As for `COc1ccccc1C(=O)N(Cc1ccc(C)o1)C1CCS(=O)(=O)C1` (stereo not given), the fluorescence response vs DMSO was 98%.

In the case of `CCOCCc1c(O)nc(SCC(=O)NCc2ccco2)[nH]c1=O`, the fluorescence response vs DMSO is 100%.

Take `O=C(NC1C2CC3CC(C2)CC1C3)c1ccc(N2CCNCC2)c([N+](=O)[O-])c1` (stereo not given): the fluorescence response vs DMSO is 101%.

Regarding `CCOC(=O)C1=C(N)N(c2ccc(C)cc2)C2=C(C(=O)CCC2)C1c1cccs1` (stereo not given), the fluorescence response vs DMSO is 106%.

`CC1Sc2ccc(S(=O)(=O)CCC(=O)NCc3ccccc3Cl)cc2NC1=O` (stereo not given): the fluorescence response vs DMSO is 100%.

On to `CC1CCN(C(=S)NC2CC3CCC2C3)CC1` (stereo not given), for which the fluorescence response vs DMSO is 99%.

Turning to `O=C(CCS(=O)(=O)c1ccccc1)NC1CCCC1`, the fluorescence response vs DMSO was 94%.

With `CN=C(Nc1cccc(S(=O)(=O)N2CCOCC2)c1)c1ccccc1`, the fluorescence response vs DMSO was 110%.

Consider `Cc1ccc(S(=O)(=O)CC(=O)Nc2sc(C)c(C)c2C(N)=O)cc1`, for which the fluorescence response vs DMSO is 103%.

`CCC(C)(C(=O)NC1CCCCC1)N(C)C(=O)c1ccc2c(c1)OCO2` (stereo not given): the fluorescence response vs DMSO was 103%.

As for `CCOCCCNC(=O)c1ccc(CS(=O)(=O)c2cccc(C(F)(F)F)c2)o1`, the fluorescence response vs DMSO was 103%.

Regarding `COCCn1c(N)c(NCc2ccccc2)c(=O)[nH]c1=O`, the fluorescence response vs DMSO was 103%.

Consider `O=C(NCCCN1CCCCCC1)c1ccc(N2CCCC2=O)cc1`, for which the fluorescence response vs DMSO is 100%.

As to `CCN1CCN(C(=O)N[C@@H](C(=O)N[C@@H]2C(=O)N3C(C(=O)O)=C(CSc4nnnn4C)CS[C@H]23)c2ccc(O)cc2)C(=O)C1=O`, the fluorescence response vs DMSO is 99%.

As to `CC(=O)c1ccc(N2CCN(C(=O)c3ccc4nc[nH]c4c3)CC2)cc1`, the fluorescence response vs DMSO is 102%.

As for `Cc1nnc(SCC(=O)N2c3ccccc3C(C)(c3ccc(Cl)cc3)CC2(C)C)s1` (stereo not given), the fluorescence response vs DMSO is 100%.

Turning to `COc1cccc(OC)c1C(=O)Nc1ccc(Cc2ccncc2)cc1`, the fluorescence response vs DMSO is 98%.

Regarding `NC(=O)[C@H]1CC2(CC(c3cccc(NC(=O)[C@H]4CCC(=O)N4)c3)=NO2)CN1C(=O)c1ccccc1C(=O)c1ccccc1` (stereo not given in full), the fluorescence response vs DMSO is 101%.

In the case of `CCc1nn(CCCN2CCN(c3cccc(Cl)c3)CC2)c(=O)n1CCOc1ccccc1`, the fluorescence response vs DMSO is 100%.

Consider `COc1ccc(Cl)cc1NC(=O)CCS(=O)(=O)c1ccc(Br)cc1`, for which the fluorescence response vs DMSO is 101%.

Consider `COc1cc([N+](=O)[O-])cc([N+](=O)[O-])c1NC(=O)N1CCOCC1`, for which the fluorescence response vs DMSO was 103%.

For `CCOc1ccc(OCC)c(NC(=O)CCS(=O)(=O)c2ccc(C)cc2)c1`, the fluorescence response vs DMSO is 99%.

Turning to `O=C(C1CCCN(S(=O)(=O)c2ccc([N+](=O)[O-])cc2)C1)N1CCCCC1` (stereo not given), the fluorescence response vs DMSO is 103%.

For the compound `COc1ccc(Cl)cc1NC(=O)CCS(=O)(=O)c1cc2c(cc1C)NC(=O)CO2`, the fluorescence response vs DMSO is 98%.

In the case of `O=[N+]([O-])c1ccccc1S(=O)(=O)Nc1cccc2cccnc12`, the fluorescence response vs DMSO was 103%.
